The panel holds about 79,000 compounds, 15% with a hit somewhere; the sample as a whole holds those more often. A number with no mark means an inactive call. Active and inactive are the calls of the source. Cut-off read from the data, not from the text of the source: active = growth inhibition above about 70%; inactive = the rest. Where a SMILES comes first, the peptide text is derived from it. The star is where a group is joined. Cbz = O=C(OCc1ccccc1)*; Bn = c1ccc(C*)cc1
Columns and labels:
[1] = NCI Yeast Anticancer Drug Screen. Data for the rad50 strain (AID 155);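 note: 0% = growth of vehicle-only cultures of the same strain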; details: S. cerevisiae rad50 strain growth inhibition; at 50.0 µM; stronger effect = higher value
Summary of the method: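 Yeast carrying a defined DNA repair defect were exposed to test compounds, and growth was compared with vehicle-treated controls to give percent inhibition.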

[2] = NCI Yeast Anticancer Drug Screen. Data for the mec2-1 strain (AID 157); details: S. cerevisiae mec2-1 strain, at 50.0 µM, stronger effect = higher value
Summary of the method: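 Using mec2-1 yeast: add compound, measure growth, express inhibition versus vehicle-treated cultures.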

[3] = NCI Yeast Anticancer Drug Screen. Data for the sgs1 mgt1 strain (AID 161);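 note: 0% = growth of cultures given vehicle only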; details: S. cerevisiae sgs1 mgt1 strain, at 50.0 µM, stronger effect = higher value
Summary of the method: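 Yeast cells carrying a defined DNA-repair defect were exposed to test compounds. Growth inhibition was measured relative to vehicle-treated controls.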

[4] = NCI Yeast Anticancer Drug Screen. Data for the cln2 rad14 strain (AID 165);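 note: 0% = growth equal to vehicle treated cultures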; details: S. cerevisiae cln2 rad14 strain, at 50.0 µM, stronger effect = higher value
Summary of the method: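 Yeast strain cln2 rad14, bearing defects in cell cycle control and DNA repair, serves as the test system; values reflect growth inhibition compared with vehicle.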

[5] = NCI Yeast Anticancer Drug Screen. Data for the bub3 strain (AID 167); details: S. cerevisiae bub3 mutant strain, at 50.0 µM, stronger effect = higher value
Summary of the method: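 Compounds were applied to a genetically altered yeast strain carrying a cell-cycle control defect. Growth inhibition was scored against vehicle-treated controls.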

[6] = NCI Yeast Anticancer Drug Screen. Data for the mlh1 rad18 strain (AID 175); details: S. cerevisiae mlh1 rad18 strain growth inhibition; at 50.0 µM; stronger effect = higher value
Summary of the method: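 Steps: expose repair-defective yeast to compound; measure growth; express inhibition against vehicle-treated controls.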

SMILES	growth inhibition [1]	growth inhibition [2]	growth inhibition [3]	growth inhibition [4]	growth inhibition [5]	growth inhibition [6]
CCCCCCCCCCCCCCCC[N+]1(CC)CCSCC1	96.6% (active)	97.9% (active)	97.2% (active)	97.5% (active)	97.1% (active)	97.8% (active)
COC1CCC2(C)C3CCC4C(=CCC5C(C)(C)C(O)CCC45C)CC3(C)CCC2C1(C)C (stereo not given)	-8.45%	-12.3%	-31.3%	-25.4%	1.2%	-12.7%
C1CCC2(CC1)CCCN2	7.15%	3.35%	1.4%	-3.5%	-1.75%	6.35%
C/C(=C\c1ccccc1)C(O)C(=O)c1nc2ccc(Cl)cc2[nH]c1=O (stereo not given)	10.3%	-15.4%	6.15%	26%	-14.2%	6.55%
O=C(OCc1ccc([N+](=O)[O-])cc1)N1c2ccccc2[C@@]23O[C@]24CCC[C@H]3C#C/C=C\C#C[C@H]14	22.1%	25.2%	2.45%	-13.6%	9.85%	-32.6%
O=c1nc(-c2ccccc2)scc1-c1ccccc1	-1%	-10.6%	3.4%	19.1%	10%	-10.1%
O=C1OCC(Cc2ccc3c(c2)OCO3)[C@H]1Cc1ccc(O)cc1 (stereo not given in full)	1.45%	-18%	17.6%	21.9%	19.3%	-5.9%
CSC(=N)N1N=C2c3ccccc3CC[C@@H]2[C@@H]1c1ccccc1	-0.1%	-7.3%	-18.9%	38%	-10.8%	-18.4%
CCC(=O)OCCN(C(=O)CC)c1ccccc1	35.6%	5.75%	22.2%	-2.5%	-0.05%	31.4%
CCC(=O)SCC[N+](C)(C)C	16.1%	-30.8%	0.2%	8.8%	27.6%	4.55%
O=C1CC(C(F)(F)F)(C(F)(F)F)O1	11.3%	19.4%	-8.75%	-58.2%	13.6%	-19%
CCc1cc2c(cc1/C(C)=N/N=C(\C)c1cc3c(cc1CC)C(C)(C)CCC3(C)C)C(C)(C)CCC2(C)C	-27.1%	-1.8%	-9.3%	-30.6%	9.95%	-15.5%
CC1CC=C(C(O)C(C)C)C1 (stereo not given)	0.2%	6.2%	-2.7%	-11.8%	4.15%	-0.9%
N#CC1(N(O)C(=O)Nc2ccccc2)CCCCC1	5.55%	-10.3%	-0.4%	-7.05%	5.8%	-13.1%
CCCCCCCCCCCCNC	38.2%	30.4%	61.9%	30.6%	62.6%	44.9%
Cc1cc(Cc2cc(Cc3cc(C)cc(C(C)(C)C)c3O)c(C)cc2C)c(O)c(C(C)(C)C)c1	50.4%	18.4%	13.3%	-1.75%	-23.4%	38.5%
O=C(O)/C(=C\c1cccc(O)c1)c1ccccc1	-19.4%	-30.4%	-16.4%	-6.65%	-3.2%	-6%
CC(C)C(NC(=O)C(CSCc1ccccc1)NC(=O)OCc1ccccc1)C(=O)O (stereo not given) (Cbz-Cys(Bn)-Val-OH; configuration not given here)	24.1%	-2.4%	13.4%	28.1%	-2.1%	21.1%
CC(=O)OCCOCCN1CCN(c2c(O)c3c(c(O)c2Cl)C(=O)C=CC3=O)CC1	79.7% (active)	88.2% (active)	90.8% (active)	87.1% (active)	89.3% (active)	89.8% (active)
CCN(CC)Cc1cc(N=Nc2ccc3c(c2)c2ccccc2n3CC)c2ccccc2c1O	20%	10.9%	11.2%	12.6%	-5.5%	2.25%

SMILES	growth inhibition [1]	growth inhibition [2]	growth inhibition [3]	growth inhibition [4]	growth inhibition [5]	growth inhibition [6]
Cc1ccc(NC(=O)CCC(CC(=O)C(C)(C)C)=NNC(=O)C(=O)NN)cc1C	-25.8%	-19.3%	-19.4%	-23.5%	-7.4%	-22.2%
[N-]=[N+]=C(C(=O)OCC#CCOC(=O)C(=[N+]=[N-])S(=O)(=O)c1ccccc1)S(=O)(=O)c1ccccc1	-8.95%	-20.6%	12.8%	-31.6%	-8.95%	-17.1%
CC(=N/O)/C(C)=C/c1ccccc1	10.1%	7.3%	1.4%	8.4%	6.25%	2.7%
COc1ccc2c(c1)CC[C@@H]1[C@@H]2CC[C@@]2(C)[C@H]1C[C@@](C)(O)[C@H]2O	-5.65%	3.05%	-2.45%	-59.9%	10.8%	-11.7%
Clc1ccc2c(c1)CCc1cccnc1C2=C1CCNCC1	8.55%	-4.5%	-20.6%	16.1%	0.4%	-15.1%
CS(=O)(=O)OCc1nnn(-c2ccccc2)c1COS(C)(=O)=O	7.2%	-9.1%	-3.5%	-40.5%	11.5%	-11.7%
COc1ccc(C2C3=CONC3CC3CCCCC32)cc1 (stereo not given)	4.5%	-34.5%	-0.4%	8.25%	6.25%	6.5%
CN(C)c1nc(=Nc2ccc3c(c2)OCO3)ss1	30.5%	24.4%	54%	34.1%	16.9%	50.2%
O=S(=O)(CSc1ccccc1)c1ccccc1	-21.9%	-33.1%	-16.6%	-8.35%	-25.6%	-39.1%
Cc1cc2c(=O)cc(-c3ccccc3)oc2c(C(N)=O)c1C	15.3%	19.9%	27.5%	-2.95%	14.8%	1.55%
Cc1nc2ccc(C(F)(F)F)cc2nc1Nc1ccc(Cl)c(Cl)c1	20.2%	27.4%	47.6%	15.2%	6.95%	34%
CNC(=O)n1c(N)nc(-c2ccccc2)c1-c1ccccc1	14.3%	4.55%	18.4%	1.7%	-22.1%	-46.9%
Cc1nc(=S)c2[nH]c(=S)[nH]c2[nH]1	-2.7%	-16.1%	-3.8%	-18.8%	-1.9%	-8.2%
S=C(Sc1nc2ccccc2[nH]1)Sc1nc2ccccc2[nH]1	16.9%	-4.05%	10.2%	-34.9%	8.95%	24.6%
Cc1ccccc1C(=O)OCCBr	10.3%	-6.2%	4.15%	-27.1%	8.2%	2.9%
CCCCN(CCCC)C(=O)C(=O)C(C)C(=O)CC (stereo not given)	-3.6%	-2.75%	14.7%	-1.05%	12.3%	25.7%
CCOC(=O)C(Cl)(NC(=O)c1ccc(F)cc1)C(F)(F)F (stereo not given)	-6.25%	6.7%	-18.5%	7.3%	-12.9%	-18.1%
CCC(CC)C(=O)OCCOc1ccccc1	0.9%	-0.25%	3.95%	-20.2%	19.4%	-1.8%
O.O.O=c1[nH]cc(CO)c(=O)[nH]1.[NH2-].[NH2-].[Pt+2]	14.1%	-1.15%	14.5%	16.6%	0.45%	4.25%
CC1CCC2C(C(=O)O[C@H]3C4CCO[C@@H](OC5OC(CO)C(O)C(O)C5O)C4[C@@]4(CO)O[C@@H]34)=CO[C@@H](OC3OC(CO)C(O)C(O)C3O)C12 (stereo not given in full)	16.4%	-9.6%	5.9%	22.2%	22.6%	19.6%
